This note sets out measurements from PubChem BioAssay (NCI).

Assay in all cases: NCI-60 one-dose screen, 48 h (100 = growth as untreated, 0 = no growth, -100 = all killed)
One experiment has as its system EKVX NSCLC. The note with it: 10 µM unless noted.
Another experiment concerns SN12C renal. Conditions: 10 µM unless noted.
A further experiment deals with UO-31 renal. The note with it: 10 µM unless noted.
The next experiment concerns TK-10 renal. The note with it: 10 µM unless noted.
For the next experiment, the system named is ACHN renal. Conditions: 10 µM unless noted.
A further experiment relates to A498 renal. The note with it: 10 µM unless noted.
Another experiment deals with CCRF-CEM leukemia. The note with it: 10 µM unless noted.
Another experiment relates to MOLT-4 leukemia. The note with it: 10 µM unless noted.
Another experiment relates to SR leukemia. Conditions: 10 µM unless noted.
The next experiment concerns RPMI-8226 leukemia. The note with it: 10 µM unless noted.
The subject of the next experiment is OVCAR-8 ovarian. The note with it: 10 µM unless noted.
Another experiment concerns OVCAR-5 ovarian. Conditions: 10 µM unless noted.
The test system of a further experiment is OVCAR-4 ovarian. Conditions: 10 µM unless noted.
For a further experiment, the system named is SK-OV-3 ovarian. Conditions: 10 µM unless noted.
Another experiment has as its system IGROV1 ovarian. Conditions: 10 µM unless noted.
For the next experiment, the system named is OVCAR-3 ovarian. The note with it: 10 µM unless noted.
The next experiment has as its system HS 578T breast. Conditions: 10 µM.
A further experiment concerns NCI/ADR-RES ovarian. The note with it: 10 µM unless noted.

This is part of a sample that, as a whole, favours compounds with a hit. Of some 83,000 tested, about 20% had one in any assay.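 Cells were grown in 96-well plates and exposed to the test compound at a single concentration for 48 hours; results are reported as percent growth, with values below 10 considered active.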 Unmarked numbers belong to inactive results. Activity calls are given as the source filed them.

As to `c1ccc(-c2[nH]c3ccccc3c2-c2ccccc2)cc1`, the growth with EKVX NSCLC is 77.1%; in the experiment on SN12C renal it was 91.8%; with UO-31 renal, 88.6%; in the experiment on TK-10 renal it was 107%; in the experiment on ACHN renal it was 93.2%; in the experiment on A498 renal it was 92.8%. Also, the growth in the experiment on CCRF-CEM leukemia is 47.6%; in the experiment with MOLT-4 leukemia it was 66.2%; in the experiment on SR leukemia, 88.6%; with RPMI-8226 leukemia, 32.6%; in the experiment with OVCAR-8 ovarian, 92%; in the experiment on OVCAR-5 ovarian, 91.8%. In addition, the growth was 78% with OVCAR-4 ovarian; 95% in the experiment on SK-OV-3 ovarian; 120% in the experiment with IGROV1 ovarian; 96.1% with OVCAR-3 ovarian; 106% with HS 578T breast; 95.7% in the experiment on NCI/ADR-RES ovarian.

Turning to `CC(=O)c1cc(C(=O)c2ccc3c(c2)Sc2ccccc2N3)c2c(C)cccn12`, the growth with EKVX NSCLC was 38.1%; with SN12C renal, 35.5%; in the experiment on UO-31 renal it was 34.1%; with TK-10 renal it was 56.9%; with ACHN renal, 32.4%; with A498 renal, -5.33% (active). For the same compound, the growth is 16.3% with CCRF-CEM leukemia; 12% in the experiment with MOLT-4 leukemia; 12.8% in the experiment with SR leukemia; 15.7% with RPMI-8226 leukemia; 18.8% in the experiment with OVCAR-8 ovarian; 45.4% with OVCAR-5 ovarian. Also, the growth in the experiment on OVCAR-4 ovarian was 47%; in the experiment on OVCAR-3 ovarian it was -27.5% (active); with HS 578T breast, 56.2%; in the experiment on NCI/ADR-RES ovarian, 9.46% (active).

For `CNC(=O)c1cc(Oc2ccc(NC(=O)c3nc(S(C)(=O)=O)n(C)c3-c3ccc(F)cc3)cc2)ccn1`, the growth in the experiment on EKVX NSCLC is 71.2%; in the experiment with SN12C renal, 54.9%; in the experiment with UO-31 renal it was 47.9%; in the experiment on TK-10 renal it was 68.5%; with ACHN renal, 45.8%; in the experiment on A498 renal it was 38%. For the same compound, the growth was 85% with CCRF-CEM leukemia; 62.4% with MOLT-4 leukemia; 60.2% in the experiment on SR leukemia; 55.6% with RPMI-8226 leukemia; 75.8% in the experiment with OVCAR-8 ovarian; 104% in the experiment with OVCAR-5 ovarian. Also, the growth was 67.1% with OVCAR-4 ovarian; 58.9% in the experiment with SK-OV-3 ovarian; 54.3% in the experiment on IGROV1 ovarian; 69.6% in the experiment with OVCAR-3 ovarian; 76.9% in the experiment with HS 578T breast; 77.8% with NCI/ADR-RES ovarian.

Regarding `CC(C)NCCCCCNc1cc(O)cc2cccnc12`, the growth in the experiment with EKVX NSCLC is -8.81% (active); with SN12C renal, 59%; in the experiment on UO-31 renal, 88.4%; in the experiment with TK-10 renal, 124%; with ACHN renal it was 102%; with A498 renal it was 79.1%. In addition, the growth is 94.3% with CCRF-CEM leukemia; 16% with MOLT-4 leukemia; 22.5% in the experiment with SR leukemia; 66.6% in the experiment on RPMI-8226 leukemia; 31.3% in the experiment on OVCAR-8 ovarian; 98.8% in the experiment on OVCAR-5 ovarian. In addition, the growth in the experiment with OVCAR-4 ovarian is -5.19% (active); in the experiment on SK-OV-3 ovarian it was 65.6%; with IGROV1 ovarian it was 32.2%; in the experiment on OVCAR-3 ovarian, 28.3%; in the experiment with HS 578T breast, 88.8%; with NCI/ADR-RES ovarian it was 100%.

`O=c1[nH]cnc2nc[nH]c12`: the growth in the experiment on EKVX NSCLC was 81.6%; in the experiment on SN12C renal it was 96.7%; in the experiment with UO-31 renal, 94.2%; with TK-10 renal, 115%; in the experiment on ACHN renal, 103%; in the experiment on A498 renal it was 87.9%. Further, the growth in the experiment with CCRF-CEM leukemia is 120%; in the experiment with MOLT-4 leukemia, -45.9% (active); with SR leukemia, 48.8%; in the experiment on RPMI-8226 leukemia it was 93.5%; with OVCAR-8 ovarian, 76.9%; in the experiment on OVCAR-4 ovarian it was 94.5%. The growth was 121% in the experiment with SK-OV-3 ovarian; 109% in the experiment with IGROV1 ovarian; 174% in the experiment on OVCAR-3 ovarian; 123% in the experiment on HS 578T breast; 97.8% in the experiment on NCI/ADR-RES ovarian.

As for `COc1ccc(/C(=C\c2cc(OC)c(OC)c(OC)c2)C(=O)N2CCNCC2)cc1`, the growth in the experiment on EKVX NSCLC is 105%; in the experiment with SN12C renal, 101%; with UO-31 renal it was 83.4%; in the experiment on TK-10 renal, 94.6%; in the experiment with ACHN renal, 98%; with A498 renal it was 85.6%. Moreover, the growth in the experiment on CCRF-CEM leukemia was 96.1%; in the experiment on MOLT-4 leukemia, 87.2%; in the experiment with SR leukemia, 94.6%; in the experiment on RPMI-8226 leukemia, 95.1%; in the experiment with OVCAR-8 ovarian it was 105%; in the experiment on OVCAR-5 ovarian, 102%. The growth was 110% in the experiment with OVCAR-4 ovarian; 108% in the experiment on SK-OV-3 ovarian; 102% in the experiment with IGROV1 ovarian; 108% in the experiment with OVCAR-3 ovarian; 102% in the experiment with HS 578T breast; 98.3% in the experiment on NCI/ADR-RES ovarian.

In the case of `Cc1n(Cc2ccc3ccccc3n2)cc[n+]1Cc1ccc2ccccc2c1`, the growth in the experiment on EKVX NSCLC is 48.3%; in the experiment on SN12C renal, 1.98% (active); in the experiment on UO-31 renal, 81%; in the experiment with TK-10 renal, 37.8%; in the experiment with ACHN renal, 88.5%; in the experiment on A498 renal, -2.15% (active). Further, the growth is 16.3% in the experiment with CCRF-CEM leukemia; 5.13% (active) in the experiment on MOLT-4 leukemia; 11.6% in the experiment on SR leukemia; -3.22% (active) with RPMI-8226 leukemia; 11.9% in the experiment on OVCAR-8 ovarian; 9.08% (active) in the experiment on OVCAR-5 ovarian. Also, the growth in the experiment with OVCAR-4 ovarian is 7.17% (active); in the experiment on SK-OV-3 ovarian, -2.36% (active); in the experiment on IGROV1 ovarian, 5.65% (active); with OVCAR-3 ovarian it was 6.35% (active); with HS 578T breast, 24.4%; in the experiment with NCI/ADR-RES ovarian it was 98.7%.
